# Results filed as inconclusive are left out. Where a call stands in place of a potency, no number is given. The source made the active and inactive calls. The call rests on the fitted dose curve; in most records, active means well fitted curve in the direction sought with a large enough effect; inconclusive means small, poorly fitted or top-dose-only effect, or another doubt; inactive means no such curve, though single readings can be large; an effect the other way counts as inactive or inconclusive.
# Columns and labels:
# [1] = target: Aldehyde dehydrogenase, mitochondrial (Homo sapiens) (UniProt P05091); assay: qHTS for Inhibitors of the Aldehyde Dehydrogenase Family (ALDH2) Primary screen (AID 2061308); further: nearly all actives have a fitted effect of over 55% in size
# [2] = target: Retinaldehyde dehydrogenase 3 (Homo sapiens) (UniProt P47895); assay: qHTS for Inhibitors of the Aldehyde Dehydrogenase Family (ALDH1A3) Primary screen (AID 2061315)
Structure (SMILES),Potency [1],Potency [2]
COc1ccccc1C(=O)OCC#CCSc1nnc(-c2cccc3ccccc23)o1,inactive,inactive
O=C(CNC(=O)c1ccc(Cl)c(C(F)(F)F)c1)OC(C(=O)Nc1cc(C(F)(F)F)ccc1Cl)c1ccccc1 (stereo unspecified),inactive,inactive
COc1ccc(OCc2nnc3n2N=C(c2ccccc2)CS3)cc1,inactive,inactive

# From PubChem BioAssay (NCATS)
